Reference: PubChem BioAssay (NCI)
Compounds without any hit were thinned out: in the full panel of roughly 83,000, 20% have a hit.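 Cells were grown in 96-well plates and exposed to the test compound at a single concentration for 48 hours; results are reported as percent growth, with values below 10 considered active.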 Unmarked numbers belong to inactive results. Calls of active or inactive are those of the source.

Assays:
Test in all cases: NCI-60 one-dose screen, 48 h (100 = growth as untreated, 0 = no growth, -100 = all killed)
Conditions in all cases: 10 µM unless noted
NCI-H23 lung = tested on: NCI-H23 lung
NCI-H226 lung = tested on: NCI-H226 lung
NCI-H322M lung = tested on: NCI-H322M lung
HOP-62 NSCLC = tested on: HOP-62 NSCLC
NCI-H460 lung = tested on: NCI-H460 lung
HOP-92 NSCLC = tested on: HOP-92 NSCLC
NCI-H522 lung = tested on: NCI-H522 lung
A549/ATCC NSCLC = tested on: A549/ATCC NSCLC
786-0 renal = tested on: 786-0 renal
COLO 205 colon = tested on: COLO 205 colon

| SMILES | growth (NCI-H23 lung) | growth (NCI-H226 lung) | growth (NCI-H322M lung) | growth (HOP-62 NSCLC) | growth (NCI-H460 lung) | growth (HOP-92 NSCLC) | growth (NCI-H522 lung) | growth (A549/ATCC NSCLC) | growth (786-0 renal) | growth (COLO 205 colon) |
| --- | --- | --- | --- | --- | --- | --- | --- | --- | --- | --- |
| COC1=CC(c2ccc[nH]2)=N/C1=C\c1[nH]c(C)c(C(=O)CCCCC(=O)Oc2ccc3c(c2)CCC2C3CC[C@]3(C)[C@@H](O)CC[C@@H]23)c1C (stereo not given in full) | 73.3% | 61.5% | 62.9% | 68.4% | 29.6% | 30.4% | 12.9% | 52.6% | 66.1% | 94.6% |
| COc1ccc(S(=O)(=O)Nc2cc(/C=C\c3cc(OC)c(OC)c(OC)c3)cc(OC)c2OC)cc1OC | 31.4% | 66.6% | 55.2% | 52.3% | 11.4% | 43.3% | 37.4% | 34% | 18% | -47.4% (active) |
| O=C(CCCn1c(=O)c2sc3ccccc3c2n2nnc(-c3ccccc3)c12)NCCc1cnc[nH]1 | -20.4% (active) | 105% | -13.7% (active) | -59.8% (active) | -44.1% (active) | -54.5% (active) | -71.9% (active) | -45.7% (active) | -77.7% (active) | -36.8% (active) |
| Cc1ccc(-c2csc3nc(C)c(CCCl)c(=O)n23)cc1 | 87.5% | 78.6% | 98.5% | 87.8% | 99.5% | 80.8% | 88.8% | 98% | 104% | 119% |
| CNC(=O)c1cc(Oc2ccc3c(c2)sc2nc(-c4ccc(Cl)cc4)cn23)ccn1 | 72.6% | 38.9% | 92.9% | 62.5% | 81.8% | 76.8% | 61.7% | 79.4% | 77.9% | 114% |
| Cn1c(-c2nonc2NC(=O)c2ccc(F)cc2)nc2ccccc21 | 108% | 96% | 102% | 120% | 101% | 104% | 95.2% | 98.1% | 98.6% | 117% |
| Cc1cccc(NC(=O)c2sc3nc4c(cc3c2N)CCCC4)c1 | 65% | 64.8% | 37.2% | 37.8% | 27.6% | 56.5% | 24.5% | 31.5% | 59.8% | 26.9% |
| CCOC(=O)C(Cc1ccccc1)n1c(O)c(C=Nc2ccc(C(=O)OCCN(CC)CC)cc2)sc1=O (stereo not given) | 102% | 96.7% | 94.4% | 103% | 99.3% | 84.2% | 85.7% | 74.4% | 90.8% | 95.5% |
| CCN(Cc1ccccc1)c1ccc(SC#N)cc1 | 80.6% | 112% | 91.6% | 118% | 90% | 53.4% | -26.7% (active) | 102% | 73.4% | 50.4% |
| COc1cc(C(=O)/C=C/c2cc(C(=O)c3cc(OC)c(OC)c(OC)c3)ccc2OC)ccc1N | -29.8% (active) | -38.7% (active) | 7.82% (active) | 43.2% | -15.6% (active) | 46.1% | -58.9% (active) | 18.5% | 10.5% | -58.8% (active) |
| Cc1ccc(Cn2c(-c3nonc3N)nc3ccccc32)cc1 | 83.3% | 82.7% | 86% | 76.5% | 71.4% | 77.6% | 66.4% | 57.3% | 92.3% | 80% |
| Cc1nc(Nc2cccnc2)sc1C(=O)/C=C/c1ccc(Cl)cc1 | 92.8% | 62.5% | 32.1% | 15.6% | 70.6% | 92% | 44.7% | 26.5% | 12.3% | 43.8% |
| Cc1oc2ncnc(Nc3ccccc3)c2c1C(=O)NCCO | 92% | 106% | 108% | 99% | 98.6% | 88.6% | 96.6% | 98.1% | 98.7% | 100% |
| CCOc1ccc(/C=C/C=N/NC(N)=S)cc1 | 78.7% | 119% | 91.7% | 106% | 96% | 89.3% | 37.3% | 86.1% | 56% | 84.5% |
| COc1cc(Br)c(OC)cc1Br | 78% | 98.3% | 89.7% | 93.5% | 99.3% | 96.9% | 90.4% | 95.6% | 105% | 109% |
| NC(=O)NC(=O)/C=C/C(=O)OCCCl | 111% | 98.2% | 105% | 114% | 104% | 71.6% | -42.5% (active) | 105% | 125% | 97.7% |
| COc1ccc(-c2nc3sccn3c2-c2ccnc(NCCCNS(=O)(=O)c3ccc4ccccc4c3)n2)cc1 | 64.3% | 62% | 93.1% | 134% | 75.9% | 104% | 62.4% | 76.1% | 67.6% | 57.6% |
| COC1=CC(c2ccc[nH]2)=N/C1=C\c1[nH]c(C)c(CCCn2cc(CCCCCCCCC[C@@H]3Cc4cc(O)ccc4C4CC[C@]5(C)[C@@H](O)CC[C@H]5C43)nn2)c1C (stereo not given in full) | 49.9% | 68.2% | 44.6% | 60.3% | 37.3% | 25.8% | 24.5% | 48.3% | 63.9% | 35.8% |
| CC1=C(C#N)C(C)(C)C(C#N)=C(C)N1 | 102% | 105% | 109% | 109% | 106% | 95.6% | 104% | 101% | 105% | 115% |
| O=C1Nc2cc(Cl)ccc2Oc2cc(Oc3ccccc3)ccc21 | 54.8% | 72.3% | 76.2% | 64.1% | 25.1% | 115% | 45.1% | 62.2% | 74.3% | 45.2% |
| CCCCn1c(=O)c(C2CNC(=O)c3ccccc3N2)cc2ccccc21 (stereo not given) | 95% | 111% | 111% | 91.8% | 102% | 95.2% | 92.5% | 97.1% | 92.4% | 111% |
| COc1cc(C2C3=C(COC3=O)Nc3c2ccc2c3CCCC2)cc2c1OCO2 (stereo not given) | 16.4% | -5.06% (active) | 47% | 21.9% | 3.74% (active) | 127% | -35.1% (active) | 25% | 18.7% | -67.7% (active) |
| CCCCCCc1nc2c(c(C)nn2-c2ccccc2)c2c1CCCCC2 | 100% | 89.2% | 110% | 91.3% | 110% | 91.5% | 93.2% | 103% | 108% | 107% |
| COc1ccc(-c2cn[nH]c2-c2cc(OC)c3c(c2)OCCO3)cc1 | 25.6% | 57.1% | 50.7% | 24% | 4.65% (active) | 46.6% | -22.8% (active) | 30% | 33% | -59.5% (active) |
| O=C(c1c[nH]c2ccccc12)C(Sc1nc2ccccc2c(=O)[nH]1)c1ccccc1 (stereo not given) | 116% | 95.9% | 121% | 89.6% | 110% | 91.7% | 93.7% | 93.4% | 104% | 96.9% |
